Results taken from PubChem BioAssay (EPA / NIEHS).
“And” between values parts separate entries of the source, which are not always exact repeats. Identical values can stand only once. Results filed as inconclusive are left out. The source holds several records for some structures; these can differ, active in one and inactive in another. The source made the active and inactive calls. The calls were made as follows, unless noted: active = hit-call score of the fitted dose curve at least 0.9, where 1 is the maximum; inconclusive = response in the unintended direction; inactive = score below 0.9.

Assays:
[1] = read-out: Cellular tumor antigen p53 (Homo sapiens) (UniProt P04637); test: LTEA_HepaRG_TP53: Life Technologies and Expression Analysis (LTEA) Assay for Tumor Protein P53 (TP53) using HepaRG (AID 2283537; active = hit-call score of the fitted dose curve at least 0.9, where 1 is the maximum; inactive = score below 0.9); settings: mRNA level, 48 h; actives raise or lower the signal
Procedure, shortened: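 Differentiated HepaRG cells in serum-free induction medium exposed 48 h in duplicate to 8 half-log concentrations, top 100 uM, 0.5% DMSO. TP53 mRNA by TaqMan qRT-PCR (Fluidigm), normalized to ACTB, GAPDH, POLR2A; fitted bidirectionally versus DMSO.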

[2] = read-out: UDP glucuronosyltransferase (UGT1A6), UGT1A6 (gene 54578); test: LTEA_HepaRG_UGT1A6: Life Technologies and Expression Analysis (LTEA) Assay for UDP glucuronosyltransferase (UGT1A6) using HepaRG (AID 2283539; active = hit-call score of the fitted dose curve at least 0.9, where 1 is the maximum; inactive = score below 0.9); settings: mRNA level, 48 h; actives raise or lower the signal
Procedure, shortened: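 Measures mRNA change in HepaRG hepatic cells exposed 48 h to chemicals (eight-point, maximum 100 uM, 0.5% DMSO vehicle) in serum-free induction medium. Expression normalized to endogenous controls; DMSO served as negative control and baseline.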

[3] = read-out: X-box binding protein 1 (XBP1), XBP1 (gene 7494); test: LTEA_HepaRG_XBP1: Life Technologies and Expression Analysis (LTEA) Assay for X-box binding protein 1 (XBP1) using HepaRG (AID 2283540; active = hit-call score of the fitted dose curve at least 0.9, where 1 is the maximum; inactive = score below 0.9); settings: mRNA level, 48 h; actives raise or lower the signal
Procedure, shortened: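 Eight concentrations (half-log, highest 100 uM, 0.5% DMSO) tested in duplicate on HepaRG cells over 48 h in serum-free induction medium; qRT-PCR of XBP1 normalised to ACTB, GAPDH, POLR2A.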

[4] = LTEA_HepaRG_LDH_cytotoxicity: Cytotoxicity Assessment in the Life Technologies and Expression Analysis (LTEA) Assay (AID 2283563);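 as to AC50: LDH activity released into spent culture medium as a marker of cell death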
Procedure, shortened: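 Spent-medium LDH after 48 h chemical exposure of HepaRG cells in serum-free induction medium; eight concentrations, half-log dilutions from 100 uM, duplicate wells, fitted upward relative to 0.5% DMSO.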

[5] = ATG_XTT_Cytotoxicity: Cytotoxicity Assessment in the Attagene TRANS-FACTORIAL HepG2 Assay (AID 2283584)
Procedure, shortened: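 24 h chemical exposure of reporter-transfected HepG2; XTT signal loss vs DMSO indicates cytotoxicity.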

[6] = TOX21_p53_BLA_p2_viability: Viability Assessment in the Tox21 HCT-116 p53 Agonism Beta-lactamase Assay, Phase 2 (AID 2283591);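 also: compound exposure lasted 16 h at 37 °C; actives lower the ATP signal meaning cytotoxicity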
Procedure, shortened: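 HCT-116 p53-bla cells (4000/well) rested 5 h at 37C, then received compounds in DMSO (217-fold dilution) for 16 h at 37C, 5% CO2. After the CCF4 read, CellTiter-Glo was added; ATP luminescence was read after 30 min at room temperature.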

[7] = target: Cellular tumor antigen p53 (Homo sapiens) (UniProt P04637); test: TOX21_p53_BLA_p2_ratio: Tox21 HCT-116 p53 Agonism Beta-lactamase Assay, Ratio, Phase 2 (AID 2283592)
Procedure, shortened: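 Human colon HCT116 cells with an inducible p53 beta-lactamase reporter are exposed to test chemicals for 16 h at 37C. Reporter induction is read as the 460/530 nm emission ratio after CCF4-AM loading, normalized to DMSO.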

[8] = TOX21_p53_BLA_p3_viability: Viability Assessment in the Tox21 HCT-116 p53 Agonism Beta-lactamase Assay, Phase 3 (AID 2283593);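 also: cells exposed to compound for 16 h before reading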
Procedure, shortened: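 HCT-116 cells (4000/well) rested 5 h at 37C, then got DMSO compounds by pin tool (217-fold dilution) for 16 h at 37C, 5% CO2. After the bla read, CellTiter-Glo was added and luminescence read at 30 min, room temperature.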

[9] = target: Cellular tumor antigen p53 (Homo sapiens) (UniProt P04637); test: TOX21_p53_BLA_p3_ratio: Tox21 HCT-116 p53 Agonism Beta-lactamase Assay, Ratio, Phase 3 (AID 2283596)
Procedure, shortened: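 HCT116 p53-bla cells (4000/well) given compound in DMSO (217-fold dilution) after 5 h, incubated 16 h at 37C. CCF4-AM substrate 2 h at room temperature; 460/530 nm emission ratio, gain fitted against DMSO.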

[10] = TOX21_p53_BLA_p4_viability: Viability Assessment in the Tox21 HCT-116 p53 Agonism Beta-lactamase Assay, Phase 4 (AID 2283597);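 also: hits lower the luminescence signal meaning cytotoxicity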
Procedure, shortened: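 Luminescent ATP readout (CellTiter-Glo, 30 min, room temperature) in the same wells as the p53 bla ratio. HCT116 cells were treated for 16 h at 37C with DMSO-dissolved compounds.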

[11] = target: Cellular tumor antigen p53 (Homo sapiens) (UniProt P04637); test: TOX21_p53_BLA_p5_ratio: Tox21 HCT-116 p53 Agonism Beta-lactamase Assay, Ratio, Phase 5 (AID 2283599)
Procedure, shortened: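 HCT-116 cells carrying a p53-inducible beta-lactamase reporter were seeded at 4000 cells/well and dosed after 5 h with compound in DMSO (217-fold dilution). After 16 h at 37C, CCF4-AM substrate was added for 2 h, and the 460/530 nm emission ratio was scored as gain-of-signal versus DMSO.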

[12] = TOX21_p53_BLA_p5_viability: Viability Assessment in the Tox21 HCT-116 p53 Agonism Beta-lactamase Assay, Phase 5 (AID 2283600)
Procedure, shortened: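 Seeded cells (4000/well) settle 5 h before compound addition. Plates then incubate 16 h at 37C, receive FRET substrate for 2 h, and finally CellTiter-Glo, with luminescence measured after a 30 min room-temperature incubation.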

[13] = target: Cellular tumor antigen p53 (Homo sapiens) (UniProt P04637); test: TOX21_p53_BLA_p4_ratio: Tox21 HCT-116 p53 Agonism Beta-lactamase Assay, Ratio, Phase 4 (AID 2283601)
Procedure, shortened: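 HCT116 cells carrying an inducible beta-lactamase reporter were plated at 4000 cells/well, rested 5 h, then exposed to compounds in DMSO (217-fold dilution) for 16 h at 37C. CCF4-AM substrate was loaded 2 h at room temperature; 460/530 nm emission ratio scored gain-of-signal versus DMSO.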

[14] = Tanguay_ZF_120hpf_MORT_legacy: (Legacy) Oregon State University Tanguay Lab 120 Hour Post-fertilization zebrafish Assay for Mortality (AID 2283633);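 as to AC50: fitted as increase in binary mortality versus DMSO negative control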
Procedure, shortened: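 Single dechorionated Tropical 5D embryos were held with test chemical (0.64% DMSO final) from 6 to 120 hpf at 28C under foil. Deaths at 24 or 120 hpf were recorded as binary calls, analysed for increase over DMSO controls.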

[15] = Tanguay_ZF_120hpf_YSE_legacy: (Legacy) Oregon State University Tanguay Lab 120 Hour Post-fertilization zebrafish Assay for Yolk Sac Edema (AID 2283634);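 as to AC50: actives raise the incidence of yolk sac edema above the DMSO baseline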
Procedure, shortened: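 Single dechorionated embryos were held in sealed plates at 28C with test chemical (0.64% DMSO final) from 6 hpf until 120 hpf. Edema of the yolk sac was then recorded as a binary endpoint; non-mortality endpoints were skipped for dead embryos.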

[16] = Tanguay_ZF_120hpf_AXIS_legacy: (Legacy) Oregon State University Tanguay Lab 120 Hour Post-fertilization zebrafish Assay for Body Axis Malformation (AID 2283635);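 as to AC50: potency for an increased fraction of larvae scored with body axis malformation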
Procedure, shortened: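 Each dechorionated embryo was exposed alone from 6 hpf, with DMSO at 0.64% (vol/vol) and trimethyltin chloride 5 uM as positive control. Axis malformation was recorded at 120 hpf unless the embryo had died.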

[17] = Tanguay_ZF_120hpf_EYE_legacy: (Legacy) Oregon State University Tanguay Lab 120 Hour Post-fertilization zebrafish Assay for Eye Malformation (AID 2283636);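 also: binary presence or absence of eye malformation scored by brightfield in 120 hpf larvae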
Procedure, shortened: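 Dechorionated wild-type Tropical 5D zebrafish embryos were exposed statically from 6 hpf, one per well, to 120 hpf at 28C in sealed, foil-covered plates with 0.64% DMSO. Eye malformation was scored present/absent by brightfield microscopy against DMSO controls.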

[18] = Tanguay_ZF_120hpf_SNOU_legacy: (Legacy) Oregon State University Tanguay Lab 120 Hour Post-fertilization zebrafish Assay for Snout Malformation (AID 2283637)
Procedure, shortened: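 Tropical 5D wild-type zebrafish embryos, dechorionated with pronase at 4 hpf, were exposed singly from 6 hpf to 120 hpf statically at 28C in 0.64% DMSO. Snout malformation was scored present/absent by brightfield microscopy, fitted against DMSO.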

[19] = Tanguay_ZF_120hpf_JAW_legacy: (Legacy) Oregon State University Tanguay Lab 120 Hour Post-fertilization zebrafish Assay for Jaw Malformation (AID 2283638);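 as to AC50: active means more embryos with jaw malformation than DMSO controls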
Procedure, shortened: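 Wild-type 5D embryos, chorion removed at 4 hpf, dosed singly from 6 hpf; 28C static, sealed, foil-covered, to 120 hpf. Endpoint: jaw defect yes/no (brightfield); mortality excludes scoring.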

[20] = read-out: UDP glucuronosyltransferase (UGT1A1), UGT1A1 (gene 54658); test: LTEA_HepaRG_UGT1A1: Life Technologies and Expression Analysis (LTEA) Assay for UDP glucuronosyltransferase (UGT1A1) using HepaRG (AID 2283538; active = hit-call score of the fitted dose curve at least 0.9, where 1 is the maximum; inactive = score below 0.9); settings: mRNA level, 48 h; actives raise or lower the signal
Procedure, shortened: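 Readout is UGT1A1 transcript level by qRT-PCR, normalized to three housekeeping genes, after 48 h chemical treatment of HepaRG cells. Concentrations ran from 100 uM down in half-log steps with 0.5% DMSO, and gain or loss relative to DMSO was fitted.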

Measured: AC50

Cellular tumor antigen p53 (Homo sapiens), sequence (P04637 whole entry, looked up): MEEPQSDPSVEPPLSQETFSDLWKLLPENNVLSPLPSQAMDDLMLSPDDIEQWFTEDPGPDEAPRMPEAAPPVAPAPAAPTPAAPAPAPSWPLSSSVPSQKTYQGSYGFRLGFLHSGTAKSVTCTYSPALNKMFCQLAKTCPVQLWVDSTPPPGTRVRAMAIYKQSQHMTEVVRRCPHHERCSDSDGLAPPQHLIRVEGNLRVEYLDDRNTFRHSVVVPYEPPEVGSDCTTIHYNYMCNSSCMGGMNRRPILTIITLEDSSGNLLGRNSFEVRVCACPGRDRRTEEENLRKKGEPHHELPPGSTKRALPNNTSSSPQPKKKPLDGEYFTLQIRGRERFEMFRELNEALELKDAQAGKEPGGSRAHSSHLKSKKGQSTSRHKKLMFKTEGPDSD

CCOC(=O)C(O)(c1ccc(Cl)cc1)c1ccc(Cl)cc1
active: [6] 67.1 µM and 17.8 µM | [7] 63.8 µM and 32.9 µM | [8] 22 µM | [9] 55.2 µM and 50.6 µM | [10] 59.7 µM and 25.1 µM | [11] 80.1 µM and 66.1 µM | [12] 81.7 µM and 24.7 µM | [13] 68.6 µM and 60.8 µM
inactive: [1] | [2] | [3] | [4] | [5] | [8] | [14] | [15] | [16] | [17] | [18] | [19]

ClC1=C(Cl)[C@]2(Cl)[C@@H]3[C@H]4C[C@H]([C@@H]5O[C@H]45)[C@@H]3[C@@]1(Cl)C2(Cl)Cl
active: [20] 2.04 µM | [15] 72 µM | [16] 45.4 µM
not listed: [5] | [7]
inactive: all other assays above

ClC(Cl)=C(c1ccc(Cl)cc1)c1ccc(Cl)cc1
active: [6] 55.6 µM | [7] 87.7 µM | [8] 58.4 µM
inactive: [1] | [2] | [3] | [4] | [5] | [6] | [7] | [8] | [9] | [10] | [11] | [12] | [13] | [14] | [15] | [16] | [17] | [18] | [19]

Clc1ccc(Cl)cc1
inactive: all assays above

CC(C)C(=O)OCC(C)(C)C(OC(=O)C(C)C)C(C)C (stereo unspecified)
active: [8] 46.4 µM | [14] 26.2 µM | [19] 41.6 µM
not listed: [6]
inactive: all other assays above

Clc1ccc(C(Cl)(Cl)Cl)cc1
not listed: [10] | [12] | [18]
inactive: all other assays above

C[C@]12CCC(=O)C=C1CC[C@@H]1[C@@H]2CC[C@@]2(C)[C@H]1CC[C@]2(C)O
active: [2] 45.8 µM | [4] 74 µM | [7] 50.3 µM | [11] 47.1 µM | [13] 48.6 µM
inactive: [1] | [3] | [5] | [6] | [7] | [8] | [9] | [10] | [11] | [12] | [13] | [14] | [15] | [19]

CC1=C2C[C@H]3[C@@H](CC=C4C[C@@H](O)CC[C@@]43C)[C@@H]2CC[C@]12O[C@@H]1C[C@H](C)CN[C@H]1[C@H]2C
active: [3] 25 µM | [15] 17.2 µM | [16] 0.33 µM | [18] 21 µM | [19] 25.9 µM
not listed: [7] | [10] | [20]
inactive: all other assays above

CC(c1ccc(O)cc1)(c1ccc(O)cc1)c1ccc(O)cc1
active: [1] 93.9 µM | [2] 75.2 µM | [4] 76.5 µM | [6] 33.4 µM | [7] 62.8 µM | [9] 78.9 µM | [13] 80.8 µM
not listed: [20]
inactive: all other assays above

CCNc1nc(NC(C)C)nc(SC)n1
inactive: [2] | [3] | [4] | [14] | [15] | [16] | [17] | [18] | [19]

CN(C)c1nc(=O)n(C2CCCCC2)c(=O)n1C
inactive: [2] | [3] | [4] | [14] | [15] | [16] | [17] | [18]

Sc1ccccc1
inactive: [5]

O=S(=O)(O)C(F)(F)C(F)(F)C(F)(F)C(F)(F)C(F)(F)C(F)(F)F
not listed: [6] | [12] | [13] | [20]
inactive: all other assays above

Cc1cc2c3c(c1)C(c1ccccc1)=N[C@@H](NC(=O)c1ccncc1)C(=O)N3CC2
active: [1] 50 µM
not listed: [5] | [6] | [8] | [9] | [10] | [11] | [12] | [20]
inactive: all other assays above

CO/C=C(/C(=O)OC)c1ccccc1COc1cccc(C(F)(F)F)n1
active: [1] 10.1 µM | [2] 22.2 µM | [4] 21.2 µM | [7] 2.77 µM | [9] 6.17 µM | [11] 4.18 µM | [13] 5.53 µM | [15] 4.88 µM | [16] 6.06 µM | [17] 3.83 µM | [18] 2.99 µM | [19] 2.66 µM
inactive: [3] | [5] | [6] | [8] | [10] | [12] | [14]
